{
  "source": "the supplement of paper PMC8975748",
  "note": "Counter-ions that a name gives are not always drawn.",
  "data": [
    {"system": "Saccharomyces cerevisiae BY4741 SeMeCo community", "experiment": "z-score of subpopulation abundance vs DMSO median, subpopulation auxotrophic for HUM; higher = larger share of this subpopulation than in DMSO controls", "details": "10 µM; 24 h; SM minimal medium; subpopulation (auxotrophy): HUM", "method_in_brief": "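Automated confocal microscopy of paraformaldehyde-fixed cells was used to follow a Saccharomyces cerevisiae BY4741 community carrying four plasmids, each restoring one auxotrophy and encoding a distinct fluorescent protein. The community was pre-grown overnight to OD600 1.0, diluted to 0.3, and added at 70 µl to 384-well plates acoustically predosed with library drugs (10 µM final) for 24 h of growth in minimal SM medium. Single-auxotroph fluorescent strains set thresholds and autofluorescence correction, and each subpopulation's abundance was scored as a z-score against the vehicle-well median.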", "values": [
      {"smiles": "O=C(Cn1cnnn1)N[C@@H]1C(=O)N2C(C(=O)O)=C(CSc3nncs3)CS[C@H]12", "note": "[Ceftezole]", "z-score of subpopulation abundance": -1.25},
      {"smiles": "O=C(NCCN1CCOCC1)c1ccc(Cl)cc1", "z-score of subpopulation abundance": -1.26},
      {"smiles": "C=C[C@]1(C)C[C@@H](OC(=O)CSC(C)(C)CNC(=O)[C@H](N)C(C)C)[C@]2(C)[C@H](C)CC[C@]3(CCC(=O)[C@H]32)[C@@H](C)[C@@H]1O", "note": "[Valnemulin HCl]", "z-score of subpopulation abundance": 0.58},
      {"smiles": "CN1CCN(CCCN2c3ccccc3Sc3ccc(C(F)(F)F)cc32)CC1", "note": "[Trifluoperazine 2HCl]", "z-score of subpopulation abundance": 0.42},
      {"smiles": "CCCCCCCCN=c1ccn(CCCCCCCCCCn2ccc(=NCCCCCCCC)cc2)cc1", "note": "[Octenidine Dihydrochloride]", "z-score of subpopulation abundance": 26.9},
      {"smiles": "CC1(C)S[C@@H]2[C@H](NC(=O)Cc3ccccc3)C(=O)N2[C@H]1C(=O)O", "note": "[Penicillin G Sodium]", "z-score of subpopulation abundance": -0.66},
      {"smiles": "CC(C)[C@H]1CC[C@H](C(=O)N[C@H](Cc2ccccc2)C(=O)O)CC1", "note": "[Nateglinide]", "z-score of subpopulation abundance": -0.11},
      {"smiles": "Nc1ccc(S(=O)(=O)NC(=O)c2ccccc2)cc1", "note": "[Sulfabenzamide]", "z-score of subpopulation abundance": -1.03},
      {"smiles": "COc1ccc(C(=O)NCc2ccc(OCCN(C)C)cc2)cc1OC", "note": "[Itopride hydrochloride]", "z-score of subpopulation abundance": 0.81},
      {"smiles": "COc1ccc(-c2nc3cc(C4=NNC(=O)CC4C)ccc3[nH]2)cc1", "note": "(centres undefined) [Pimobendan]", "z-score of subpopulation abundance": 0.52},
      {"smiles": "CC(C)N1CCN(c2ccc(OCC3COC(Cn4cncn4)(c4ccc(Cl)cc4Cl)O3)cc2)CC1", "note": "(centres undefined) [Terconazole]", "z-score of subpopulation abundance": -0.65},
      {"smiles": "COc1cc([C@@H]2c3cc4c(cc3[C@@H](O[C@@H]3O[C@@H]5CO[C@@H](c6cccs6)O[C@H]5[C@H](O)[C@H]3O)[C@H]3COC(=O)[C@H]23)OCO4)cc(OC)c1O", "note": "[Teniposide]", "z-score of subpopulation abundance": 1.08},
      {"smiles": "COc1ccc2c(c1)c(CC(=O)O)c(C)n2C(=O)c1ccc(Cl)cc1", "note": "[Indomethacin]", "z-score of subpopulation abundance": 0.09},
      {"smiles": "N[C@@H](CCC(=O)O)C(=O)O", "note": "[(S)-Glutamic acid]", "z-score of subpopulation abundance": -0.56},
      {"smiles": "CC1(C)S[C@@H]2[C@H](NC(=O)Cc3ccccc3)C(=O)N2[C@H]1C(=O)O", "note": "[Benzylpenicillin potassium]", "z-score of subpopulation abundance": 0.17},
      {"smiles": "NC(=O)c1cnccn1", "note": "[Pyrazinamide]", "z-score of subpopulation abundance": 0.08},
      {"smiles": "Cc1nnc(NS(=O)(=O)c2ccc(N)cc2)s1", "note": "[Sulfamethizole]", "z-score of subpopulation abundance": -0.98},
      {"smiles": "CCC[C@@H]1C[C@@H](C(=O)N[C@@H]([C@H]2O[C@H](SC)[C@H](OP(=O)(O)O)[C@@H](O)[C@H]2O)[C@H](C)Cl)N(C)C1", "note": "[Clindamycin Phosphate]", "z-score of subpopulation abundance": 0.81},
      {"smiles": "CN[C@@H]1[C@H](O[C@H]2[C@H](O[C@H]3[C@H](O)[C@@H](O)[C@H](N=C(N)N)[C@@H](O)[C@@H]3N=C(N)N)O[C@@H](C)[C@]2(O)C=O)O[C@@H](CO)[C@H](O)[C@H]1O", "note": "[Streptomycin sulfate]", "z-score of subpopulation abundance": 0.39},
      {"smiles": "O=c1[nH]cnc2c1ncn2[C@@H]1O[C@H](CO)[C@@H](O)[C@H]1O", "note": "[Isoprinosine]", "z-score of subpopulation abundance": -0.24},
      {"smiles": "C=C1c2cccc(O)c2C(O)=C2C(=O)[C@]3(O)C(O)=C(C(N)=O)C(=O)[C@@H](N(C)C)[C@@H]3[C@@H](O)[C@H]12", "note": "[Methacycline HCl]", "z-score of subpopulation abundance": -0.03},
      {"smiles": "COC(=O)C1=C(C)NC(C)=C(C(=O)OC)C1c1ccccc1[N+](=O)[O-]", "note": "[Nifedipine]", "z-score of subpopulation abundance": -0.1},
      {"smiles": "Nc1ccc(S(=O)(=O)c2ccc(N)cc2)cc1", "note": "[Dapson]", "z-score of subpopulation abundance": 0.6},
      {"smiles": "NC(CO)(CO)CO", "note": "[Trometamol]", "z-score of subpopulation abundance": -0.08},
      {"smiles": "C[C@]1(COc2ccc(N3CCC(Oc4ccc(OC(F)(F)F)cc4)CC3)cc2)Cn2cc([N+](=O)[O-])nc2O1", "note": "[Delamanid]", "z-score of subpopulation abundance": -0.19},
      {"smiles": "Nc1nc(=O)[nH]cc1F", "note": "[Flucytosine]", "z-score of subpopulation abundance": 10.3},
      {"smiles": "CO[C@@H]1[C@@H](O[C@@H]2O[C@H](C)[C@@H](O[C@H]3C[C@@](C)(O)[C@@H](O)[C@H](C)O3)[C@H](N(C)C)[C@H]2O)[C@@H](CC=O)C[C@@H](C)[C@@H](O[C@H]2CC[C@H](N(C)C)[C@@H](C)O2)/C=C/C=C/C[C@@H](C)OC(=O)C[C@H]1OC(C)=O", "note": "[Acetylspiramycin (ASPM)]", "z-score of subpopulation abundance": 0.11},
      {"smiles": "C[C@]12CC[C@@H]3c4ccc(OS(=O)(=O)O)cc4CC[C@H]3[C@@H]1CCC2=O", "note": "[Estropipate]", "z-score of subpopulation abundance": -0.32},
      {"smiles": "COc1ccnc(C[S+]([O-])c2nc3cc(-n4cccc4)ccc3[nH]2)c1C", "note": "(centres undefined) [Ilaprazole sodium]", "z-score of subpopulation abundance": 0.43},
      {"smiles": "CN1C[C@@H]2C[C@H]1CN2c1cc2c(cc1F)c(=O)c(C(=O)O)cn2C1CC1", "note": "[Danofloxacin Mesylate]", "z-score of subpopulation abundance": -0.05},
      {"smiles": "c1ccc(-c2ccc(C(c3ccccc3)n3ccnc3)cc2)cc1", "note": "(centres undefined) [Bifonazole]", "z-score of subpopulation abundance": 0.21},
      {"smiles": "CO/N=C(\\C(=O)N[C@@H]1C(=O)N2C(C(=O)O)=CCS[C@H]12)c1csc(N)n1", "note": "[Ceftizoxime]", "z-score of subpopulation abundance": -1.23},
      {"smiles": "CN(C)[C@@H]1C(=O)C(C(N)=O)=C(O)[C@@]2(O)C(=O)C3=C(O)c4c(O)ccc(Cl)c4[C@@H](O)[C@H]3C[C@@H]12", "note": "[Demeclocycline HCl]", "z-score of subpopulation abundance": -1},
      {"smiles": "C#C[C@]1(O)CC[C@H]2[C@@H]3CCC4=Cc5oncc5C[C@]4(C)[C@H]3CC[C@@]21C", "note": "[Danazol]", "z-score of subpopulation abundance": 0.74},
      {"smiles": "Nc1c(Br)cc(Br)cc1CN[C@H]1CC[C@H](O)CC1", "note": "[Ambroxol HCl]", "z-score of subpopulation abundance": -0.94},
      {"smiles": "CCOC(=O)c1ccc(N)cc1", "note": "[Benzocaine]", "z-score of subpopulation abundance": -0.48},
      {"smiles": "O=C1c2c(O)ccc(O)c2C(=O)c2c(NCCNCCO)ccc(NCCNCCO)c21", "note": "[Mitoxantrone 2HCl]", "z-score of subpopulation abundance": -6.42},
      {"smiles": "c1ccc2[nH]c(-c3cscn3)nc2c1", "note": "[Thiabendazole]", "z-score of subpopulation abundance": 0.33},
      {"smiles": "C[C@@H](O)[C@H]1C(=O)N2C(C(=O)[O-])=C(SC3Cn4cnc[n+]4C3)[C@H](C)[C@H]12", "note": "(some centres undefined) [Biapenem]", "z-score of subpopulation abundance": -0.24}
    ]}
  ]
}
